The source made the active and inactive calls. Entries that show only a call come without a potency. The call rests on the fitted dose curve; in most records, active means well fitted activation curve with a large enough effect in the repeat runs; inconclusive means weak or mixed curves; inactive means flat fitted curve, though single readings scatter.
Potency means the concentration at half of the fitted maximal effect.

A short description of this test: A CellTox Green Cytotoxicity Assay to monitor cytotoxicity in HepG2 cells - 0 hour (AID 1224882). Further: nearly all actives have a fitted effect of over 35% in size. The following applies: CellTox Green fluorescence; series mostly up to 76.8 µM. The source says:
National Center for Advancing Translational Sciences [NCATS]
NIH Chemical Genomics Center [NCGC]
U.S. Environmental Protection Agency [EPA]
National Institutes of Environmental Health Sciences [NIEHS]
National Toxicology Program [NTP]
Cell-based models are critical for drug discovery. Determining the natural cytotoxic effects resulting from test compounds is an essential research activity. A CellTox Green Cytotoxicity Assay to monitor cytotoxicity in real time of continues cell culture during 40 hours of the compound treatment was used to screen Tox21 10K library compounds in HepG2 cells. CellTox Green Cytotoxicity Assay is a nonlytic, homogeneous, biofluorescent method to measure cytotoxicity in cell culture after experimental manipulation. The assay system uses a proprietary asymmetric cyanine dye that is excluded from viable cells but preferentially stains the dead cell's DNA. […] Viable cells produce no appreciable increases in fluorescence. Therefore, the fluorescence signal produced by the binding interaction with dead cell DNA is proportional to cytotoxicity.
The mixture of HepG2 cell suspension and reagents were dispensed at 600cells/6 ul/well in 1536-well tissue culture treated black solid bottom plates using a Multidrop dispenser. After the assay plates were incubated at a 37 C/5% CO2 incubator for 5 hours, 23 nL of compounds dissolved in DMSO, positive and negative controls was transferred to the assay plate by a pintool work station. The plates were incubated at 37 C for 40 hours. The fluorescence intensity were measured at 0h, 8h, 16h, 24h, 32h and 40h time points using ViewLux plate reader during compound treatment.
For `Nc1cc(Cl)ccc1Cl`, the Potency entry is “inactive”.

On to `S=C=Nc1ccccc1`, for which the Potency entry was “inactive”.

Consider `CC(C)N(C(=O)SC/C(Cl)=C/Cl)C(C)C`, for which the Potency result was “inactive”.

Turning to `NC(=O)C(Cl)Cl`, the Potency result is “inactive”.

For the compound `COc1nc(C)nc(NC(=O)NS(=O)(=O)c2ccccc2Cl)n1`, the Potency entry was “inactive”.

In the case of `CCCCCCCCCCCCCCn1cc[n+](C)c1`, the Potency entry was “inactive”.

Take `Cc1c([N+](=O)[O-])cc2c(c1[N+](=O)[O-])C(C)(C)CC2(C)C`: the Potency entry was “inactive”.

`O=C(NC(=O)c1c(F)cccc1F)Nc1ccc(Oc2ccc(C(F)(F)F)cc2Cl)cc1F`: the Potency entry is “inactive”.

For `ClSC(Cl)(Cl)Cl`, the Potency result was “inactive”.

For the compound `CC(O)C(=O)[O][Hg][c]1ccccc1` (stereo not given), the Potency result was “inactive”.

Regarding `O=C(NC(=O)c1ccccc1Cl)Nc1ccc(OC(F)(F)F)cc1`, the Potency result was “inactive”.

Consider `CC(=O)C(Cl)C(=O)N(C)C` (stereo not given), for which the Potency entry was “inactive”.

In the case of `C=CCOC(=O)c1ccccc1N`, the Potency result is “inactive”.

On to `CCOC(=O)CCN(SN(C)C(=O)Oc1cccc2c1OC(C)(C)C2)C(C)C`, for which the Potency entry is “inactive”.

`O=C(N[C@@H]1N=C(c2ccccc2F)c2cccc3c2N(CC3)C1=O)c1cc2ccccc2[nH]1`: the Potency is 26.8 µM (active).

Take `CC(C)C(Nc1ccc(C(F)(F)F)cc1Cl)C(=O)OC(C#N)c1cccc(Oc2ccccc2)c1` (stereo not given): the Potency entry is “inactive”.

As for `O=c1[nH]c(Cl)c(Cl)cc1Cl`, the Potency entry was “inactive”.

`c1ccc(N=NNc2ccccc2)cc1`: the Potency result was “inactive”.

Take `CCC(OC(C)=O)C(CC(C)NC)(c1ccccc1)c1ccccc1` (stereo not given): the Potency entry was “inactive”.

For the compound `c1cc[n+]2c(c1)-c1cccc[n+]1CC2`, the Potency result is “inactive”.

Turning to `O.O.O.O.O.O.O.O=S(=O)([O-])[O-].[Co+2]`, the Potency result was “inactive”.

Turning to `CN1C(=O)[C@@H](NC(=O)c2cc3ccccc3[nH]2)N=C(c2ccccc2)c2ccccc21`, the Potency entry is “inactive”.

Turning to `CC(=O)[O-].CC(=O)[O-].O.O.O.[Pb+2]`, the Potency result was “inactive”.

Take `CN=C=O`: the Potency result is “inactive”.

For the compound `N#Cc1sc2c(=O)c3ccccc3c(=O)c=2sc1C#N`, the Potency entry is “inactive”.

Consider `CCn1cc[n+](C)c1` (tested in a mixture with another compound), for which the Potency result is “inactive”.

As for `COP(=O)(OC)Oc1ccc([N+](=O)[O-])cc1`, the Potency entry was “inactive”.

For the compound `CCCCN(CCCC)C(=S)S`, the Potency entry is “inactive”.

`COc1c2c(cc3c1OCO3)CCN(C)C2`: the Potency entry was “inactive”.

`CCCCC(CC)COC(=O)OOC(C)(C)C` (stereo not given): the Potency entry was “inactive”.

As to `CN1[C@@H]2CC[C@H]1CC(O)C2` (stereo not given in full), the Potency entry was “inactive”.

For the compound `C[C@]12Cc3cn[nH]c3C[C@@H]1CC[C@@H]1[C@@H]2CC[C@@]2(C)[C@H]1CC[C@]2(C)O`, the Potency result is “inactive”.

For `NC1CCC(CC2CCC(N)CC2)CC1` (stereo not given), the Potency result is “inactive”.

`CO/N=C(\C(=O)OC)c1ccccc1CO/N=C(\C)c1cccc(C(F)(F)F)c1`: the Potency entry is “inactive”.

Consider `CCCCC/C=C\C/C=C\C/C=C\C/C=C\CCCC(=O)NCC(=O)O`, for which the Potency entry was “inactive”.

Take `C#CC1(O)CCCCC1`: the Potency entry was “inactive”.

With `CCCCN(CCCC)C(=S)[S-].CCCCN(CCCC)C(=S)[S-].[Ni+2]`, the Potency result is “inactive”.

For the compound `COC(=O)c1cc(Oc2ccc(Cl)cc2Cl)ccc1[N+](=O)[O-]`, the Potency result is “inactive”.

Take `N#Cc1c2ccccc2cc2ccccc12`: the Potency result was “inactive”.

In the case of `COC(=O)C(C)N(C(=O)c1ccco1)c1c(C)cccc1C` (stereo not given), the Potency result is “inactive”.

The values are drawn from PubChem BioAssay (Tox21).
